Experimental findings from PubChem BioAssay (EPA / NIEHS) are described below.

Structures are written as SMILES. Where “and” joins values, the source holds several entries; their conditions need not be identical. Identical values can stand only once. Inconclusive results are not listed. Where a structure was tested more than once in an assay, its records may differ in their call. Calls of active or inactive are those of the source. The calls were made as follows, unless noted: active = hit-call score of the fitted dose curve at least 0.9, where 1 is the maximum; inconclusive = response in the unintended direction; inactive = score below 0.9.

Assay [1] concerns the target Cellular tumor antigen p53 (Homo sapiens) (UniProt P04637). The assay can be described thus: TOX21_p53_BLA_p2_ratio: Tox21 HCT-116 p53 Agonism Beta-lactamase Assay, Ratio, Phase 2 (AID 2283592). The essentials: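 In this cell-based reporter format, HCT116 cells were dosed with chemicals delivered from DMSO by 217-fold dilution and incubated 16 h at 37C. Emission at 460 and 530 nm after 2 h CCF4-AM loading provided the ratio, fitted upward versus DMSO.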

Assay [2] in a line: TOX21_p53_BLA_p3_viability: Viability Assessment in the Tox21 HCT-116 p53 Agonism Beta-lactamase Assay, Phase 3 (AID 2283593).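 Also: cells exposed to compound for 16 h before reading.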 In a few lines: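 HCT-116 cells (4000/well) rested 5 h at 37C, then got DMSO compounds by pin tool (217-fold dilution) for 16 h at 37C, 5% CO2. After the bla read, CellTiter-Glo was added and luminescence read at 30 min, room temperature.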
In assay [3] the target is Cellular tumor antigen p53 (Homo sapiens) (UniProt P04637). Nature of the assay: TOX21_p53_BLA_p3_ratio: Tox21 HCT-116 p53 Agonism Beta-lactamase Assay, Ratio, Phase 3 (AID 2283596). The essentials:
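HCT116 p53-bla cells (4000/well) given compound in DMSO (217-fold dilution) after 5 h, incubated 16 h at 37C. CCF4-AM substrate 2 h at room temperature; 460/530 nm emission ratio, gain fitted against DMSO.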

The nature of assay [4]: TOX21_p53_BLA_p4_viability: Viability Assessment in the Tox21 HCT-116 p53 Agonism Beta-lactamase Assay, Phase 4 (AID 2283597).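 Also: hits lower the luminescence signal meaning cytotoxicity.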 In a few lines: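 We seeded HCT116 p53 reporter cells at 4000/well and waited 5 h. We then added compounds in DMSO at a 217-fold dilution and incubated for 16 h. Viability was read as CellTiter-Glo luminescence after 30 min at RT.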
Assay [5] deals with Cellular tumor antigen p53 (Homo sapiens) (UniProt P04637). Nature of the assay: TOX21_p53_BLA_p5_ratio: Tox21 HCT-116 p53 Agonism Beta-lactamase Assay, Ratio, Phase 5 (AID 2283599). The essentials:
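HCT-116 cells carrying a p53-inducible beta-lactamase reporter were seeded at 4000 cells/well and dosed after 5 h with compound in DMSO (217-fold dilution). After 16 h at 37C, CCF4-AM substrate was added for 2 h, and the 460/530 nm emission ratio was scored as gain-of-signal versus DMSO.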

Assay [6] can be described thus: TOX21_p53_BLA_p5_viability: Viability Assessment in the Tox21 HCT-116 p53 Agonism Beta-lactamase Assay, Phase 5 (AID 2283600). In a few lines:
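Compounds, pinned from DMSO at 217-fold dilution, were left on the cells for 16 h. The viability endpoint was ATP content measured by CellTiter-Glo luminescence, where falling signal reflects cytotoxicity.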

Assay [7] concerns the target Cellular tumor antigen p53 (Homo sapiens) (UniProt P04637). Nature of the assay: TOX21_p53_BLA_p4_ratio: Tox21 HCT-116 p53 Agonism Beta-lactamase Assay, Ratio, Phase 4 (AID 2283601). In a few lines:
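HCT116 cells carrying an inducible beta-lactamase reporter were plated at 4000 cells/well, rested 5 h, then exposed to compounds in DMSO (217-fold dilution) for 16 h at 37C. CCF4-AM substrate was loaded 2 h at room temperature; 460/530 nm emission ratio scored gain-of-signal versus DMSO.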

Assay [8] is described as follows: ACEA_ER_AUC_viability: ACEA Biosciences xCELLigence Real-Time Cell Analysis on Estrogen Receptor Agonism for Viability (AID 2283782).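 Also: continuous compound exposure with impedance area under curve over 80 h; hit means loss of impedance signal meaning reduced cell growth or viability.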 The essentials:
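T-47D human breast cells in phenol red-free RPMI1640 with 10% charcoal-stripped FBS were dosed with an 8-point 1:4 dilution series from 100 uM top final concentration, in duplicate. Impedance-based growth was followed for 80 h; AUC analysed versus DMSO.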

Assay [9] in a line: CCTE_Harrill_HTTr_Viability_MCF7: CCTE's 6-hour Cell Viability Assessment for the High-Throughput Transcriptomics (HTTr) Platform, in MCF-7 cells cultured in DMEM + 10% fetal bovine serum, Harrill Lab (AID 2284010; active = hit-call score of the fitted dose curve at least 0.9, where 1 is the maximum; inactive = score below 0.9). In a few lines:
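MCF-7 cells in DMEM + 10% FBS, 384-well, exposed 6 h to an eight-point dilution series. Membrane integrity scored by high-content imaging of propidium iodide exclusion; bidirectional fit versus DMSO.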

The nature of assay [10]: CCTE_Harrill_HTTr_Apoptosis_MCF7: CCTE's 6-hour Apoptosis Assessment for the High-Throughput Transcriptomics (HTTr) Platform, in MCF-7 cells cultured in DMEM + 10% fetal bovine serum, Harrill Lab (AID 2284011; active = hit-call score of the fitted dose curve at least 0.9, where 1 is the maximum; inactive = score below 0.9). In a few lines: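 Read-out: CellEvent Caspase 3/7 Green signal by high content imaging, gain-of-signal indicating apoptosis. MCF-7 cells, DMEM + 10% FBS, eight-point dilution series, 6 h exposure. Curves fitted bidirectionally relative to DMSO negative control.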

Assay [11] can be described thus: CCTE_Harrill_HTTr_CellCount_MCF7: CCTE's Cell Proliferation Assessment for the High-Throughput Transcriptomics (HTTr) Platform, Harrill Lab (AID 2284012).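 Also: cells exposed to compound for six hours; intended direction is loss of nuclei count meaning fewer cells.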 In a few lines:
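MCF7 cells exposed 6 hours to an eight-point dilution series; Hoechst-stained nuclei counted by high-content imaging. Bidirectional curve fitting against DMSO baseline.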

Chain of Cellular tumor antigen p53 (Homo sapiens) (P04637 whole entry, looked up): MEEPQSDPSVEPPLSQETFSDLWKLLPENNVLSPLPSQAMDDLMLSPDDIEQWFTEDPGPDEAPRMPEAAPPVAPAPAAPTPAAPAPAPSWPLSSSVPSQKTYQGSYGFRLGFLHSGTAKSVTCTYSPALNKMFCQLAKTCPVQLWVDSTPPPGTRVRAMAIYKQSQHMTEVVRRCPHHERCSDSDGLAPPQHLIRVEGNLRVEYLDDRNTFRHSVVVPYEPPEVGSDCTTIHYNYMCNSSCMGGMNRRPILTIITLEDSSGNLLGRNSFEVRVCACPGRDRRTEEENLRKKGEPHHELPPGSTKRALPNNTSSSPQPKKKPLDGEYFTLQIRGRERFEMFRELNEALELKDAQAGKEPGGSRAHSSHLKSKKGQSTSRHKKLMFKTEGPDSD

With `C[C@@H]1O[C@@H]1P(=O)(O)O`, the outcome in [1], in [2], in assay [3], in assay [4], in [5] and in [6] was inactive. Further, in assay [7], the outcome was inactive.

Take `CCOC(=O)COc1ccc(C)cc1`: the result in assay [1], in assay [2], in [3], in assay [4], in assay [5] and in [6] was inactive. Besides, the outcome in [7] and in assay [8] was inactive.

For the compound `CN(C)CCOC(=O)COc1ccc(Cl)cc1`, the result in assay [1], in assay [2], in assay [3], in assay [4], in assay [5] and in assay [6] was inactive. Moreover, the outcome in [9], in [10] and in [11] was inactive.

In the case of `Nc1c2c(nc3ccccc13)CCCC2`, the result in [1], in assay [2], in [3], in assay [4], in [5] and in assay [6] was inactive. The result in assay [7], in assay [9], in [10] and in assay [11] was inactive.

In the case of `c1ccc([C@H]2CN3CCSC3=N2)cc1`, the result in assay [1], in assay [2], in assay [3], in assay [4], in assay [5] and in assay [6] was inactive. Also, the result in assay [7], in assay [9], in assay [10] and in assay [11] was inactive.

With `CC(=O)[C@]1(O)Cc2c(O)c3c(c(O)c2[C@@H](O[C@H]2C[C@H](N)[C@H](O)[C@H](C)O2)C1)C(=O)c1c(O)cccc1C3=O`, the AC50 (usually the concentration giving half of the maximal activity seen) was 346 nM (active) and 263 nM (active) in assay [1]; 222 nM (active) and 212 nM (active) in assay [3]; 0.571 µM (active) in assay [7]. The outcome in assay [2], in assay [4], in [5], in assay [6] and in [7] was inactive.
